rTrxR1 inhibitor = qHTS Assay for Inhibitors of Mammalian Selenoprotein Thioredoxin Reductase 1 (TrxR1): qHTS | recombinant rTrxR1, NADPH fluorescence consumption, selenite substrate | Potency, µM (highest dose often 114 µM), for inactives: at the highest dose activity change, negative = inhibition, actives largely listed as inhibitors | hit rate 1% among 390,000 | AID 588453, 2011; further: potency means the concentration at half of the fitted maximal effect; nearly all actives have a fitted effect of over 65% in size
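Rat TrxR1 (90 nM in the dispensed reagent) was pre-reduced with 400 uM NADPH for 5 min at room temperature, then incubated with compound for 15 min. After 400 uM selenite was added, NADPH fluorescence (Ex 340/Em 450 nm) was followed for 8 min.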
TrxR1 substrate = qHTS Assay for Substrates of Mammalian Selenoprotein Thioredoxin Reductase 1 (TrxR1): qHTS; purified TrxR1 substrate turnover, NADPH consumption readout; Potency, µM (series often up to 114 µM), for inactives: at the top dose activity change, negative = substrate turnover; hit rate 0.01% among 390,000; AID 588456, 2011; further: potency means the concentration at half of the fitted maximal effect; nearly all actives have a fitted effect of over 50% in size
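Rat TrxR1, dispensed at 90 nM, was prereduced with 400 uM NADPH (final) for 5 min at ~22 deg C, then incubated with compound 15 min before 400 uM selenite. A first-read NADPH fluorescence drop versus no-compound background flagged substrates.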
CtBP-E1A inh = qHTS Assay for Inhibitors of the CtBP/E1A Interaction; CtBP / adenovirus E1A interaction (AlphaScreen); AlphaScreen GST-E1A/His-CtBP binding, 1536-well; active compounds read low; activity change, % (concentration not given with the values); hit rate 0.49% among 340,000; AID 651724, 2012; in the data active means activity change below about -65%; inconclusive means mostly about -30% to -63%
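Steps: dispense buffer (Tris pH 8.0, NaCl 300 mM, TCEP 1 mM, BSA, Tween 20); add 5X protein mix (GST-E1A, His-CtBP, 125 nM each); pin 23 nL compound; 2 h at 37 °C, dark; add 5X beads (50 ug/mL); 1 h; read.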
Six1-Eya2 blk = qHTS Assay for Inhibitors of the Six1/Eya2 Interaction | AlphaScreen GST-Six1/His-Eya2 binding, biochemical; active compounds read low | Homeobox protein SIX1 (Homo sapiens) + Protein phosphatase EYA2 (Homo sapiens), … | hit rate 0.56% among 360,000 | AID 651725, 2012 | activity change, % (no concentration beside the values); in the data active means activity change below about -65%; inconclusive means mostly about -30% to -63%
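Homogeneous AlphaScreen proximity assay pairing GST-Six1 with His-tagged Eya2 (added as 5X mix: 250 nM and 500 nM) in 50 mM Tris pH 8.0, 300 mM NaCl, 1 mM TCEP. Glutathione donor and nickel acceptor beads; 1 h, 37 °C, dark.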
GALK inhibitor = qHTS Assay for Inhibitors of Human Galactokinase (GALK) | Potency, µM (series often up to 57.5 µM), without a hit: top-dose activity change, negative = inhibition, usual class: inhibitors | AID 1868, 2009 | hit rate 0.007% among 270,000 | Purified GALK, Kinase-Glo residual ATP luminescence; further: potency means the concentration at half of the fitted maximal effect
Target sequence (P51570 whole entry, looked up): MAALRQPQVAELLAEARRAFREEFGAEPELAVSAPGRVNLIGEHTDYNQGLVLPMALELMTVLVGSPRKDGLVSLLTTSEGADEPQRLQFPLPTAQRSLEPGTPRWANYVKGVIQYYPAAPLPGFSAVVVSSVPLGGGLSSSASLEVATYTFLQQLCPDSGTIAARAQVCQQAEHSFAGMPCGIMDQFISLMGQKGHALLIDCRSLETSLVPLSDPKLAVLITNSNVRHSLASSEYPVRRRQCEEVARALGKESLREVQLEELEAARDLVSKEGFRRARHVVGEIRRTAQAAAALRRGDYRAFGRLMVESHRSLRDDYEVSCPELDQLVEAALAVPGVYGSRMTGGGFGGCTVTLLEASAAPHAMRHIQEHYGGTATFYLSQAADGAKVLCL
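Luminescence from leftover ATP (Ultra-Glo luciferase/luciferin) served as read-out after a 1 h room-temperature reaction of 5 nM GALK with 35 uM ATP and 100 uM galactose.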
Eya2 phos inh = qHTS Assay for Inhibitors of the Phosphatase Activity of Eya2; recombinant Eya2, OMFP fluorescence dephosphorylation (OMFP is methylfluorescein phosphate); Potency, µM (top dose mostly 76.9 µM), without a hit: at the highest dose activity, negative = inhibition, most hits filed as inhibitors; hit rate 0.006% among 330,000; AID 488837, 2010; further: potency means the concentration at half of the fitted maximal effect
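Eya2 protein (added as 0.2 uM solution) was preincubated with compound for 10 min at ambient temperature in 50 mM HEPES pH 7.5, 50 mM NaCl, 5 uM MgCl2, 0.05% BSA, 1 mM DTT. OMFP (added at 50 uM) then reacted 10 min; fluorescence read at 485/525 nm.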
* = called active by the depositor; ? = inconclusive; nt = not tested or not shown; [ ] = dose if it differs, or a comment. A selection: hits, their analogues and other compounds. The true share with any hit is near 1.5%. Unless noted, the call rests on the fitted dose curve; in most records, active means well fitted curve in the direction sought with a large enough effect; inconclusive means small, poorly fitted or top-dose-only effect, or another doubt; inactive means no such curve, though single readings can be large; an effect the other way counts as inactive or inconclusive. On the % scale 0 is the no-effect control and ±100 the full control effect.

SMILES	rTrxR1 inhibitor	TrxR1 substrate	CtBP-E1A inh	Six1-Eya2 blk	GALK inhibitor	Eya2 phos inh
O=C(CN1CC(=O)Oc2ccccc21)OCC(=O)c1ccc(Br)cc1	-22%	-5%	-87*	-91*	nt	nt
COc1cccc2cc(C(=O)C3=C(O)C(=O)N(CCN4CCOCC4)C3c3ccc(C)o3)oc12 (stereo not given)	79µM*	-12%	-2	-1	0%	-16%
Cc1ccc(Cl)c2c1N[C@@H](c1ccc(C(=O)O)cc1)[C@H]1CC=C[C@@H]21	-3%	0%	nt	nt	nt	nt
O=S(=O)(Nc1cccc(-c2cn3cccnc3n2)c1)c1ccccc1	?	258%	-21	-83*	1%	3%
CCOC(=O)Cc1csc(NC(=O)NC2(C(F)(F)F)Oc3cc(Cl)c(Cl)cc3O2)n1	?	12%[57.1 µM]	-1	-16	1%	5%
O=C(CS(=O)(=O)c1cccc2nsnc12)N1CCN(c2cccc(C(F)(F)F)c2)CC1	5%[57.1 µM]	0%[57.1 µM]	nt	nt	nt	nt
O=C(Nc1cccc(-c2nn[nH]n2)c1)c1ccc(Cl)s1	20%	0%	?	?	-8%	10%
O=C(CCS(=O)(=O)c1nc(-c2cccs2)cc(C(F)(F)F)n1)Nc1cc(Br)ccc1O	14µM*	35%	nt	nt	nt	nt
O=C(NC(=S)Nc1cccc2c(O)cccc12)c1ccco1	-32%	6%	-15	-11	6%	-1%
Oc1ccccc1-c1nc(NC2CCCC2)c2ccccc2n1	23%	1%	6	2	-3%	12%
N#CC1=C(N)n2c(s/c(=C\c3ccco3)c2=O)=C(C#N)C1c1ccco1 (stereo not given)	?	1%	?	-71*	1%	-5%
O=C(NN1C(=O)/C(=C/c2cccs2)SC1=S)c1ccncc1	-4%[57.1 µM]	-16%	-72*	-70*	4%	10%
Oc1c(C(Nc2ccccn2)c2ccccc2)ccc2cccnc12 (stereo not given)	50µM*	-4%	nt	nt	nt	nt
Cc1ncc(CO)c(/C=N/NC(=O)c2cc(Br)ccc2O)c1O	-1%	-3%	nt	?	0%	1%
COC(=O)C1=C(C)N(CCc2ccccc2)C(=O)/C1=C\c1ccco1	?	-7%	3	-23	1%	-5%
COc1cccc(C(Nc2ccccc2)c2ccc3ccc(C)nc3c2O)c1 (stereo not given)	nt	nt	-5	-25	nt	nt
COc1ccc(CC(=O)N/N=C/C=C/c2ccc3c(c2)OCO3)cc1OC	8%	2%	-18	-69*	1%	?
Nc1c(Cl)ncnc1N/N=C/c1ccnc2ccccc12	-10%	7%	-16	-22	2%	4%
C=C(CC)C(=O)c1ccc(OCC(=O)O)c(Cl)c1Cl	40µM*	6%	-12	-1	-9%	-3%
COc1cccc(/C=N/NC(=O)Cn2nc(C)c([N+](=O)[O-])c2C)c1O	-3%	-8%	-94*	-95*	1%	-10%
O=C1CCCC(O)=C1Sc1ccccc1C(=O)O	20%	-1%	nt	-14	0%	13%
COc1ccc(N(Cc2cc(=O)[nH]c3ccccc23)C(=O)CCl)cc1	6.3µM*	7%	1	7	-6%	2%
Nc1nc(SCc2ccccc2[N+](=O)[O-])c2ncn(Cc3ccccc3)c2n1	19%	-1%	-16	-22	nt	nt
O=C(N/N=C/c1cc([N+](=O)[O-])ccc1O)C1C2CCCCC21 (stereo not given)	nt	nt	nt	nt	2%	2%
O=C(O)Cc1ccc2ccc3ccccc3c2c1	15%	10%	1	0	nt	nt
SMILES	rTrxR1 inhibitor	TrxR1 substrate	CtBP-E1A inh	Six1-Eya2 blk	GALK inhibitor	Eya2 phos inh
O=C(Nc1cc(-c2nc3ccccc3o2)ccc1Cl)c1sc2c([N+](=O)[O-])cccc2c1Cl	18%	5%	nt	nt	nt	nt
CCCCC(=O)NC(c1ccccc1Cl)c1ccc2cccnc2c1O (stereo not given)	1%	-4%	?	-67*	2%	-5%
Clc1ccccc1CSc1nnc(-c2cccnc2)n1Cc1ccco1	25µM*	1%	-8	-2	2%	-1%
O=C(/C=C/c1ccco1)Nc1ccc(Cl)c(-c2nc3cc(Cl)ccc3o2)c1	-21%	1%	nt	nt	nt	nt
c1ccc(Cn2c(SCc3nc4ccccc4s3)nnc2-c2ccco2)cc1	10µM*	8%[57.1 µM]	-1	?	-1%	7%
COc1ccccc1NS(=O)(=O)c1cccc(C(=O)N/N=C/c2ccc([N+](=O)[O-])o2)c1	40µM*	-10%	6	-22	nt	-14%
O=C(CN1CCCN(S(=O)(=O)c2ccc(Br)cc2)CC1)Nc1cccc(C(F)(F)F)c1	50µM*	-7%	nt	nt	nt	nt
Oc1ccccc1/C=N/NC(=S)NC1CC2C=CC1C2 (stereo not given)	28%[57.1 µM]	-14%[57.1 µM]	-86*	-82*	nt	-7%
CC(C)Sc1ncc(Cl)c(C(=O)Nc2nc3ccc(S(C)(=O)=O)cc3s2)n1	13%	4%	nt	nt	nt	nt
CNS(=O)(=O)c1cc(C(=O)NCc2ccco2)ccc1Cl	9%[57.1 µM]	7%[57.1 µM]	21	-69*	-5%	13%
CC(C)(C)OC(=O)N1CCN(/[N+]([O-])=N/Oc2ccc([N+](=O)[O-])cc2[N+](=O)[O-])CC1	?	15%	nt	nt	nt	nt
COc1ccc(CCC(=O)NCc2ccco2)cc1	11µM*	16%[57.1 µM]	0	13	1%	-28%
Cc1ccc(S(=O)(=O)N2CCCN(c3nc(-c4cccs4)nc4ccccc34)CC2)cc1	19%	12%	nt	nt	nt	nt
COc1cccc(-n2nnnc2S(C)(=O)=O)c1	3.2µM*	5%	6	-11	1%	-4%
O=S(=O)(O)c1cccc2cccnc12	10%	3%	nt	nt	nt	nt
Cc1ccc(Cl)c(NC(=O)COC(=O)c2ccccc2C(=O)c2ccc(Cl)c([N+](=O)[O-])c2)c1Cl	-16%	-8%	0	2	1%	3%
O=C(CCN1CCc2ccccc21)c1ccc2c(c1)OCCO2	?	15%[57.1 µM]	-7	-9	-1%	-7%
COc1cc(/C=C/C(=O)N2C(=O)c3cccc(N)c3C2=O)cc(OC)c1OC	-5%	6%	-3	-11	-2%	-2%
CCOc1ccc2[nH]c(=O)c(CN(Cc3nnnn3Cc3ccco3)C3CCCCC3)cc2c1	?	4%	2	2	-5%	-1%
CC1CCCCN1C(=O)COC(=O)CSc1ccc(C(N)=O)cc1[N+](=O)[O-] (stereo not given)	13%[57.1 µM]	6%[57.1 µM]	3	-7	nt	nt
Cc1ccc(N2C(=O)[C@@H]3C(c4cccnc4)=NO[C@@H]3C2=O)cc1	45µM*	4%	nt	-1	-2%	-13%
Oc1c(Br)cc(Br)cc1/C=N/c1nccs1	35µM*	-6%	?	?	nt	4%
Cn1c2cc(B(O)O)sc2c2cnn(Cc3ccc(F)cc3F)c(=O)c21	nt	nt	nt	nt	nt	15%
